Measurements from PubChem BioAssay (EPA / NIEHS).
Values joined by “and” are separate entries in the source; they are usually repeats but may differ in a detail not shown here. Equal entries are not always repeated. Where a structure was tested more than once in an assay, its records may differ in their call. Active and inactive are the calls of the source. How the source made its calls: active means hit-call score of the fitted dose curve at least 0.9, where 1 is the maximum; inactive means score below 0.9.

Assays:
[1] = read-out: Interleukin-6 (IL6), IL6 (gene 3569); assay: BSK_CASM3C_IL6: BioMAP Diversity Plus: CASM3C Assay for Interleukin-6 (IL6) Biomarker Activity for (AID 2283040); details: primary human coronary artery smooth muscle cells; actives raise or lower the signal
[2] = read-out: Tissue plasminogen activator (tPA), PLAT (gene 5327); assay: BSK_BE3C_tPA: BioMAP Diversity Plus: BE3C Assay for Tissue plasminogen activator (tPA) Biomarker Activity (AID 2283041); details: primary human bronchial epithelial cells; actives raise or lower the signal
Method in brief: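 Primary human bronchial epithelial cells in the BE3C system, exposed to compound for 24 h. tPA was quantified by ELISA; DMSO served as baseline, with gain or loss of signal fitted. Cytotoxicity checked in parallel cultures by SRB total-protein staining.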

[3] = read-out: Interleukin-8 (IL8), CXCL8 (gene 3576); assay: BSK_CASM3C_IL8: BioMAP Diversity Plus: CASM3C Assay for Interleukin-8 (IL8) Biomarker Activity (AID 2283042); details: primary human coronary artery smooth muscle cells; actives raise or lower the signal;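 further: IL-8 protein level quantified by ELISA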
[4] = read-out: Human Leukocyte Antigen - DR isotype (HLADR), HLA-DRA (gene 3122); assay: BSK_CASM3C_HLADR: BioMAP Diversity Plus: CASM3C Assay for Human Leukocyte Antigen - DR isotype (HLADR) Biomarker Activity (AID 2283043); details: primary human coronary artery smooth muscle cells; actives raise or lower the signal;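 further: cell-surface HLA-DR protein level quantified by ELISA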
[5] = read-out: Macrophage colony-stimulating factor (MCSF), CSF1 (gene 1435); assay: BSK_CASM3C_MCSF: BioMAP Diversity Plus: CASM3C Assay for Macrophage colony-stimulating factor (MCSF) Biomarker Activity (AID 2283044); details: primary human coronary artery smooth muscle cells; actives raise or lower the signal;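 further: M-CSF protein amount quantified by ELISA after 24 h exposure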
[6] = read-out: Low-density lipoprotein receptor (LDLR), LDLR (gene 3949); assay: BSK_CASM3C_LDLR: BioMAP Diversity Plus: CASM3C Assay for Low-density lipoprotein receptor (LDLR) Biomarker Activity (AID 2283045); details: primary human coronary artery smooth muscle cells; actives raise or lower the signal;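 further: LDLR protein level on the cell surface quantified by ELISA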
[7] = read-out: Monocyte Chemoattractant Protein-1 (MCP1), CCL2 (gene 6347); assay: BSK_CASM3C_MCP1: BioMAP Diversity Plus: CASM3C Assay for Monocyte Chemoattractant Protein-1 (MCP1) Biomarker Activity (AID 2283046); details: primary human coronary artery smooth muscle cells; actives raise or lower the signal;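 further: MCP-1 level quantified by ELISA 24 h after dosing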
[8] = BSK_CASM3C_Proliferation: Cell Proliferation Assessment in the BioMAP Diversity Plus: CASM3C Assay (AID 2283047); details: primary human coronary artery smooth muscle cells;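 further: sulforhodamine B total protein stain as relative cell number at 560 nm; sub-confluent cells exposed 48 h before staining; fitted both ways against DMSO so gain or loss of cell number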
[9] = read-out: Monokine induced gamma interferon (MIG), CXCL9 (gene 4283); assay: BSK_CASM3C_MIG: BioMAP Diversity Plus: CASM3C Assay for Monokine induced gamma interferon (MIG) Biomarker Activity (AID 2283048); details: primary human coronary artery smooth muscle cells; actives raise or lower the signal;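 further: MIG protein level measured by ELISA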
[10] = read-out: serum amyloid A (SAA), SAA1 (gene 6288); assay: BSK_CASM3C_SAA: BioMAP Diversity Plus: CASM3C Assay for serum amyloid A (SAA) Biomarker Activity (AID 2283049); details: primary human coronary artery smooth muscle cells; actives raise or lower the signal;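 further: SAA protein level quantified by ELISA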
[11] = BSK_CASM3C_SRB: Viability Assessment in the BioMAP Diversity Plus: CASM3C Assay (AID 2283050); details: primary human coronary artery smooth muscle cells
[12] = read-out: Thrombomodulin, THBD (gene 7056); assay: BSK_CASM3C_Thrombomodulin: BioMAP Diversity Plus: CASM3C Assay for Thrombomodulin Biomarker Activity (AID 2283051); details: primary human coronary artery smooth muscle cells; actives raise or lower the signal;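 further: thrombomodulin protein level measured by ELISA 24 h after dosing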
[13] = read-out: Tissue Factor, F3 (gene 2152); assay: BSK_CASM3C_TissueFactor: BioMAP Diversity Plus: CASM3C Assay for Tissue Factor Biomarker Activity (AID 2283052); details: primary human coronary artery smooth muscle cells; actives raise or lower the signal;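 further: cell surface tissue factor protein level read by ELISA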
[14] = read-out: Interferon-gamma inducible Protein 10 (IP10), CXCL10 (gene 3627); assay: BSK_hDFCGF_IP10: BioMAP Diversity Plus: hDFCGF Assay for Interferon-gamma inducible Protein 10 (IP10) Biomarker Activity (AID 2283053); details: primary human foreskin fibroblasts; actives raise or lower the signal
Method in brief: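 Primary human foreskin fibroblasts exposed to chemicals for 24 h. IP-10 measured by ELISA; changes fitted bidirectionally against DMSO baseline.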

[15] = read-out: Urokinase-type plasminogen activator receptor (uPAR), PLAUR (gene 5329); assay: BSK_CASM3C_uPAR: BioMAP Diversity Plus: CASM3C Assay for Urokinase-type plasminogen activator receptor (uPAR) Biomarker Activity (AID 2283054); details: primary human coronary artery smooth muscle cells; actives raise or lower the signal;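 further: cell-surface uPAR protein level quantified by ELISA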
[16] = read-out: Vascular cell adhesion molecule 1 (VCAM1), VCAM1 (gene 7412); assay: BSK_CASM3C_VCAM1: BioMAP Diversity Plus: CASM3C Assay for Vascular cell adhesion molecule 1 (VCAM1) Biomarker Activity (AID 2283055); details: primary human coronary artery smooth muscle cells; actives raise or lower the signal;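 further: VCAM-1 protein level quantified by ELISA on the cells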
[17] = read-out: Epidermal growth factor receptor (EGFR), EGFR (gene 1956); assay: BSK_hDFCGF_EGFR: BioMAP Diversity Plus: hDFCGF Assay for Epidermal growth factor receptor (EGFR) Biomarker Activity (AID 2283057); details: primary human foreskin fibroblasts; actives raise or lower the signal
Method in brief: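 Primary human foreskin fibroblasts (hDFCGF system), sampled 24 h after dosing; EGFR quantified by ELISA. Bidirectional fit relative to DMSO baseline; SRB total-protein staining in parallel cultures for cytotoxicity.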

[18] = read-out: Interleukin-8 (IL8), CXCL8 (gene 3576); assay: BSK_hDFCGF_IL8: BioMAP Diversity Plus: hDFCGF Assay for Interleukin-8 (IL8) Biomarker Activity (AID 2283058); details: primary human foreskin fibroblasts; actives raise or lower the signal
Method in brief: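 IL-8 levels from compound-treated primary human fibroblasts were read by ELISA at 24 h, with DMSO serving as baseline for bidirectional fitting.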

[19] = BSK_hDFCGF_Proliferation: Cell Proliferation Assessment in the BioMAP Diversity Plus: hDFCGF Assay (AID 2283059); details: primary human foreskin fibroblasts;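 further: curves fitted for both rise and fall of signal versus DMSO baseline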
Method in brief: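 Steps: dose primary human dermal fibroblasts (foreskin); […] fix in 10% TCA; stain with 0.1% SRB; read 560 nm; fit gain or loss of signal against DMSO.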

[20] = read-out: Collagen III, COL3A1 (gene 1281); assay: BSK_hDFCGF_CollagenIII: BioMAP Diversity Plus: hDFCGF Assay for Collagen III Biomarker Activity (AID 2283056); details: primary human foreskin fibroblasts; actives raise or lower the signal
Method in brief: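 Cells: human foreskin fibroblasts, primary. Dosing followed by 24 h incubation, then ELISA for collagen III. Both increases and decreases scored relative to DMSO.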

Measured: AC50

FC(F)(F)C(F)(F)C(F)(F)C(F)(F)CCI
inactive: [1] | [2] | [3] | [4] | [5] | [6] | [7] | [8] | [9] | [10] | [11] | [12] | [13] | [14] | [15] | [16] | [17] | [18] | [19]
active: [9] 18.7 µM

O=C(O)C(F)(F)C(F)(F)C(F)(F)C(F)(F)C(F)(F)C(F)(F)C(F)(F)C(F)(F)C(F)(F)C(F)F
active: [14] 18.3 µM and 12.8 µM | [20] 3.34 µM and 8.08 µM | [19] 15.8 µM and 18.9 µM
inactive: all other assays above

CCCCCCOC(=O)c1ccccc1O
active: [8] 33.5 µM and 24.5 µM | [14] 38.1 µM and 40.6 µM | [20] 24.5 µM and 16.9 µM | [18] 36.9 µM and 42.9 µM | [19] 15.1 µM and 14.2 µM
inactive: all other assays above

O=C(O)C(F)(OC(F)(F)C(F)(OC(F)(F)C(F)(F)C(F)(F)F)C(F)(F)F)C(F)(F)F (centres undefined)
inactive: all assays above

O=C(O)C(F)(OC(F)(F)C(F)(OC(F)(F)C(F)(OC(F)(F)C(F)(F)C(F)(F)F)C(F)(F)F)C(F)(F)F)C(F)(F)F (centres undefined)
inactive: all assays above

CCO[Si](CCC(F)(F)C(F)(F)C(F)(F)C(F)(F)C(F)(F)C(F)(F)F)(OCC)OCC
active: [13] 1.58 µM
inactive: [1] | [2] | [3] | [4] | [5] | [6] | [7] | [8] | [9] | [10] | [11] | [12] | [13] | [14] | [15] | [16] | [20] | [17] | [18] | [19]

FC1CC(F)(F)C(F)(F)C1(F)F (centres undefined)
inactive: all assays above

CCCCC(CC)COP(=O)(O)OCC(CC)CCCC (centres undefined)
inactive: [1] | [3] | [4] | [5] | [6] | [7] | [8] | [9] | [10] | [11] | [12] | [13] | [15] | [16] | [17] | [18]
active: [2] 25.9 µM and 14.4 µM | [14] 24.9 µM and 28.3 µM | [16] 0.988 µM | [20] 26.9 µM and 27.5 µM | [17] 20 µM | [19] 32.9 µM and 34.6 µM

Cc1ccc(S(=O)(=O)OCC(F)(F)C(F)(F)C(F)(F)C(F)(F)C(F)(F)C(F)F)cc1
inactive: all assays above

OCCCC(F)(F)C(F)(F)C(F)(F)F
inactive: all assays above

FC(F)(F)C(F)(F)C(F)(F)C(F)(F)C(F)(F)C(F)(F)C(F)(F)C(F)(F)CCS
active: [13] 0.0438 µM
inactive: [1] | [2] | [3] | [4] | [5] | [6] | [7] | [8] | [9] | [10] | [11] | [12] | [13] | [14] | [15] | [16] | [20] | [17] | [18] | [19]

N=C(N)C(F)(F)C(F)(F)C(F)(F)C(F)(F)C(F)(F)C(F)(F)C(F)(F)F
active: [4] 30 µM | [6] 27.1 µM | [8] 46.1 µM | [14] 42.9 µM and 50.1 µM | [20] 10.9 µM and 10.7 µM | [17] 53.9 µM | [19] 39.7 µM and 54.7 µM
inactive: [1] | [2] | [3] | [4] | [5] | [6] | [7] | [8] | [9] | [10] | [11] | [12] | [13] | [15] | [16] | [17] | [18]

FC(F)(F)C(F)(F)C(F)(F)C(F)(F)C(F)(F)C(F)(F)CC1CO1 (centres undefined)
inactive: all assays above

O=C(O)C(F)(F)C(F)(F)C(F)(F)C(F)(F)C(F)(F)C(F)(F)C(F)(F)C(F)(F)C(F)(F)C(F)(F)C(F)(F)C(F)(F)C(F)(F)F
inactive: [1] | [2] | [3] | [4] | [5] | [6] | [7] | [8] | [9] | [10] | [11] | [12] | [13] | [14] | [15] | [16] | [20] | [17] | [18] | [19]
active: [7] 0.0339 µM | [14] 5.35 µM | [20] 641 nM

CC(C)(C)C(=O)CC(=O)C(F)(F)C(F)(F)C(F)(F)F
inactive: all assays above

O=C(O)C(F)(F)C(F)(F)C(F)F
active: [10] 5.48 µM
inactive: [1] | [2] | [3] | [4] | [5] | [6] | [7] | [8] | [9] | [10] | [11] | [12] | [13] | [14] | [15] | [16] | [17] | [18] | [19]

FC(F)(F)C(F)(F)C(F)(F)CI
inactive: all assays above

FC(F)(F)C(F)(F)C(F)(F)C(F)(F)C(F)(F)CCI
active: [8] 7.99 µM and 30 µM | [14] 22.2 µM | [19] 32.1 µM and 31.2 µM
inactive: [1] | [2] | [3] | [4] | [5] | [6] | [7] | [9] | [10] | [11] | [12] | [13] | [14] | [15] | [16] | [17] | [18]

FC(F)(F)C(F)(F)C(F)(F)C(F)(F)C(F)(F)C(F)(F)C(F)(F)Br
inactive: all assays above

O=P(O)(O)OCCC(F)(F)C(F)(F)C(F)(F)C(F)(F)C(F)(F)C(F)(F)F
active: [2] 3.64 µM | [7] 0.258 µM | [10] 0.457 µM | [14] 7.21 µM
inactive: [1] | [2] | [3] | [4] | [5] | [6] | [7] | [8] | [9] | [10] | [11] | [12] | [13] | [14] | [15] | [16] | [17] | [18] | [19]
